# Test results as given in the supplement of paper PMC6555819.
# Legend:
# Test in all cases: PBM binding z-score (relative to random genomic background probes); higher = stronger binding; sequences stand for … in GC…GCGATTGACAGCGTAGAATGAAGG
# [1] = system: FXR:RXRa (NR concentration 270 nM, RXRa partner concentration 90 nM)
# Method in brief: (§1)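 The probes on custom Agilent 4×180K protein-binding microarrays were double-stranded, with 34-nt variable regions bearing direct-repeat seeds, single-nucleotide variants, half-site ablations and random human genomic background sequences. Incubation lasted 1 h with ligand-free nuclear receptor dimers in PBS pH 7.4, 2% milk, 0.02% Triton X-100, 1 mM DTT, 0.2 mg/mL BSA and 0.4 mg/ml salmon testes DNA. Antibodies against each partner (one per run) detected bound dimers, and fluorescence scans were regression-normalized. Binding z-scores take the random background probes as reference.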
# [2] = system: LXRa:RXRa (NR concentration 270 nM, RXRa partner concentration 90 nM)
# Method in brief: as §1
# [3] = system: LXRa homodimer (NR concentration 270 nM)
# Method in brief: as §1
# [4] = system: LXRb:RXRa (NR concentration 270 nM, RXRa partner concentration 90 nM)
# Method in brief: as §1
# [5] = system: LXRb homodimer (NR concentration 270 nM)
# Method in brief: as §1
# [6] = system: PPARa:RXRa (NR concentration 270 nM, RXRa partner concentration 90 nM)
# Method in brief: as §1
# [7] = system: PPARg:RXRa (NR concentration 180 nM, RXRa partner concentration 90 nM)
# Method in brief: as §1
# [8] = system: PPARg:RXRa 270nM:90nM, anti-RXR (NR concentration 270 nM, RXRa partner concentration 90 nM)
# Method in brief: as §1
# [9] = system: PPARg:RXRa 30nM:10nM, anti-RXR (NR concentration 30 nM, RXRa partner concentration 10 nM)
# Method in brief: as §1
# [10] = system: PPARg:RXRa 90nM:30nM, anti-RXR (NR concentration 90 nM, RXRa partner concentration 30 nM)
# Method in brief: as §1
sequence,measurement,setting,value
GCACATAGGTAATACAAGGTGAAAGTCCGATTGT,PBM binding z-score,[1],0.681
same,PBM binding z-score,[2],2.96
same,PBM binding z-score,[3],0.0603
same,PBM binding z-score,[4],0.767
same,PBM binding z-score,[5],-0.39
same,PBM binding z-score,[6],1.47
same,PBM binding z-score,[7],0.894
same,PBM binding z-score,[8],0.539
same,PBM binding z-score,[9],0.253
same,PBM binding z-score,[10],0.343
GCAGAGAGGTGAAACGCAGGTAACTCAGGGTGGC,PBM binding z-score,[1],0.782
same,PBM binding z-score,[2],1.12
same,PBM binding z-score,[3],-0.671
same,PBM binding z-score,[4],0.662
same,PBM binding z-score,[5],-1.3
same,PBM binding z-score,[6],2.86
same,PBM binding z-score,[7],1.21
same,PBM binding z-score,[8],1.02
same,PBM binding z-score,[9],-0.323
same,PBM binding z-score,[10],-0.000796
GCTCGGAGGAAAAGGTCAGAGCTTTGTCCGTAGA,PBM binding z-score,[1],2.6
same,PBM binding z-score,[2],3.37
same,PBM binding z-score,[3],0.256
same,PBM binding z-score,[4],2.58
same,PBM binding z-score,[5],-0.596
same,PBM binding z-score,[6],3.83
same,PBM binding z-score,[7],2.82
same,PBM binding z-score,[8],4.46
same,PBM binding z-score,[9],1.36
same,PBM binding z-score,[10],4.22
ACAGACAGGTGAGTGAAGGTAACTCTGCTGGACG,PBM binding z-score,[1],0.466
same,PBM binding z-score,[2],0.168
same,PBM binding z-score,[3],-0.478
same,PBM binding z-score,[4],-0.2
same,PBM binding z-score,[5],-0.638
same,PBM binding z-score,[6],0.435
same,PBM binding z-score,[7],0.657
same,PBM binding z-score,[8],-0.0647
same,PBM binding z-score,[9],-0.0941
same,PBM binding z-score,[10],0.019
GCGAGTGGGGCATCAGCAGGTTACCATAACTTAA,PBM binding z-score,[1],-0.42
same,PBM binding z-score,[2],-0.14
same,PBM binding z-score,[3],-0.135
same,PBM binding z-score,[4],1.15
same,PBM binding z-score,[5],0.239
same,PBM binding z-score,[6],1.15
same,PBM binding z-score,[7],0.528
same,PBM binding z-score,[8],0.575
same,PBM binding z-score,[9],-0.218
same,PBM binding z-score,[10],0.332
ATCGAAAGGTCGACGAGGTGACTATACACCGTTT,PBM binding z-score,[1],4.76
same,PBM binding z-score,[2],3.44
same,PBM binding z-score,[3],0.283
same,PBM binding z-score,[4],3.17
same,PBM binding z-score,[5],0.252
same,PBM binding z-score,[6],4.53
same,PBM binding z-score,[7],3.26
same,PBM binding z-score,[8],3.2
same,PBM binding z-score,[9],1.22
same,PBM binding z-score,[10],2.33
GCAGACAGGTGAAACGCAGCTAACTCAGGGTGGC,PBM binding z-score,[1],-0.722
same,PBM binding z-score,[2],-0.436
same,PBM binding z-score,[3],-0.887
same,PBM binding z-score,[4],-0.728
same,PBM binding z-score,[5],-1.13
same,PBM binding z-score,[6],0.359
same,PBM binding z-score,[7],0.371
same,PBM binding z-score,[8],-0.353
same,PBM binding z-score,[9],-0.974
same,PBM binding z-score,[10],-0.585
ACTATTCGTTGAGACGAGGGCAACCGATAGGTTG,PBM binding z-score,[1],0.146
same,PBM binding z-score,[2],-0.0079
same,PBM binding z-score,[3],-0.194
same,PBM binding z-score,[4],0.132
same,PBM binding z-score,[5],0.215
same,PBM binding z-score,[6],0.431
same,PBM binding z-score,[7],0.548
same,PBM binding z-score,[8],0.366
same,PBM binding z-score,[9],0.255
same,PBM binding z-score,[10],0.115
TAGCCTAGGTCATTCAGTGGCCAGTATAGAAAGC,PBM binding z-score,[1],4.21
same,PBM binding z-score,[2],3.55
same,PBM binding z-score,[3],0.592
same,PBM binding z-score,[4],2.39
same,PBM binding z-score,[5],0.554
same,PBM binding z-score,[6],3.44
same,PBM binding z-score,[7],1.95
same,PBM binding z-score,[8],2.24
same,PBM binding z-score,[9],0.522
same,PBM binding z-score,[10],1.51
CGAACTAGGTCAGAACAGGAAAGTGAAGGATGAT,PBM binding z-score,[1],0.901
same,PBM binding z-score,[2],0.447
same,PBM binding z-score,[3],-0.258
same,PBM binding z-score,[4],0.38
same,PBM binding z-score,[5],-0.116
same,PBM binding z-score,[6],3.21
same,PBM binding z-score,[7],5.08
same,PBM binding z-score,[8],4.29
same,PBM binding z-score,[9],1.92
same,PBM binding z-score,[10],3.33
AATACAGGGTCACTAGGCCAGAGAAGGTACGAAT,PBM binding z-score,[1],5.79
same,PBM binding z-score,[2],5.03
same,PBM binding z-score,[3],1.01
same,PBM binding z-score,[4],3.99
same,PBM binding z-score,[5],0.795
same,PBM binding z-score,[6],5.85
same,PBM binding z-score,[7],7.78
same,PBM binding z-score,[8],6.43
same,PBM binding z-score,[9],3.11
same,PBM binding z-score,[10],5.35
TCATATAGGTAAACAGGTGTAAGTCCGTAAGTTA,PBM binding z-score,[1],0.827
same,PBM binding z-score,[2],0.785
same,PBM binding z-score,[3],-0.0064
same,PBM binding z-score,[4],0.69
same,PBM binding z-score,[5],-0.189
same,PBM binding z-score,[6],1.41
same,PBM binding z-score,[7],1.35
same,PBM binding z-score,[8],2.56
same,PBM binding z-score,[9],3.79
same,PBM binding z-score,[10],3.09
